According to PubChem BioAssay (NCATS):
Values joined by “and” are separate entries in the source; they are usually repeats but may differ in a detail not shown here. Equal values may be shown once. Records with an inconclusive call do not appear. Where a call stands in place of a potency, no number is given. Some structures have more than one record in an assay (separate samples or runs), and their calls can disagree. Active and inactive are the calls of the source. Unless noted, calls follow the shape of the dose curve; as a rule, active = well fitted curve in the direction sought with a large enough effect in the repeat runs; inconclusive = weak or mixed curves; inactive = no such curve, though single readings can be large; an effect the other way counts as inactive or inconclusive.

tested on: not listed separately; assay: Primary qHTS for small molecule stabilizers of the endoplasmic reticulum resident proteome: Secreted ER Calcium Modulated Protein (SERCaMP) assay (AID 1508630; active = well fitted curve in the direction sought with a large enough effect; an effect the other way counts as inactive or inconclusive); settings: SH-SY5Y GLuc-SERCaMP (Gaussia luciferase released on ER calcium loss) secretion, thapsigargin, luminescence; series mostly up to 38.4 µM
Method in brief: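 The SH-SY5Y reporter protocol was run at 3 concentrations up to 38.3 uM (primary) or 11 concentrations (follow-up): 16 h compound, 100 nM thapsigargin for 4 h, then extracellular luciferase luminescence.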

Compound | Potency
CC(=O)OCC(CCn1cnc2cnc(N)nc21)COC(C)=O | inactive
Nc1nnc(-c2cccc(Cl)c2Cl)c(N)n1 | inactive
COc1ccc2[nH]cc(CCNC(C)=O)c2c1 | inactive
COc1cc2c(c(OC)c1OC)-c1ccc(OC)c(=O)cc1[C@@H](NC(C)=O)CC2 | inactive
N[C@@H](Cc1c[nH]c2ccc(O)cc12)C(=O)O | inactive
CCN1CCCC1CNC(=O)c1cc(S(=O)(=O)CC)c(N)cc1OC (stereo not drawn) | inactive
Clc1ccc(C(c2ccccc2Cl)C(Cl)Cl)cc1 (stereo not drawn) | inactive
COc1ccccc1N1CCN(CC(O)COc2cccc3ccccc23)CC1 (stereo not drawn) | inactive
COc1ccc(C2CNC(=O)C2)cc1OC1CCCC1 (stereo not drawn) | inactive
CN1C(C(=O)Nc2ccccn2)=C(O)c2ccccc2S1(=O)=O | inactive
CCC1(C)CC(=O)NC1=O (stereo not drawn) | inactive
O=C(C1CCCCC1)N1CC(=O)N2CCc3ccccc3C2C1 (stereo not drawn) | inactive
C[C@H]1c2cccc(O)c2C(O)=C2C(=O)[C@]3(O)C(O)=C(C(N)=O)C(=O)[C@@H](N(C)C)[C@@H]3[C@@H](O)[C@@H]21 | inactive
NS(=O)(=O)c1cc2c(cc1Cl)NCNS2(=O)=O | inactive

tested on: not listed separately; assay: A High-Content qHTS Against Drug Library for the Identification of Small Molecules that Inhibit DYT1 Early Onset Primary Dystonia-Associated Cell Pathology (AID 1645839; calls by dose curve); settings: HEK293 Flp-In EGFP-delE TorsinA, punctate imaging, 48 h; series mostly up to 46.1 µM
Method in brief: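 Cells were seeded and left for 24 h, then dosed with compound alongside tetracycline induction of mutant EGFP-TorsinA. They were incubated for 48 h, fixed in 4% paraformaldehyde, permeabilized and imaged for mislocalization (%pathology) and cell count.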

Compound | Potency
O=c1[nH]cc(F)c(=O)[nH]1 | inactive
CC[C@@]1(O)C(=O)OCc2c1cc1n(c2=O)Cc2cc3c(CN(C)C)c(O)ccc3nc2-1 | inactive
C[C@](N)(Cc1ccc(O)c(O)c1)C(=O)O | inactive
CN1CCN2c3ccccc3Cc3ccccc3C2C1 (stereo not drawn) | inactive
CN(CCOc1ccc(NS(C)(=O)=O)cc1)CCc1ccc(NS(C)(=O)=O)cc1 | inactive
NCCCCCC(=O)O | inactive
CCc1cccc2c3c([nH]c12)C(CC)(CC(=O)O)OCC3 (stereo not drawn) | inactive
CC(C)NCC(O)COc1ccc(CCOCC2CC2)cc1 (stereo not drawn) | inactive
Nc1ccn([C@H]2CC[C@@H](CO)O2)c(=O)n1 | inactive
O=C1N(c2ccccc2)c2ccccc2C1(Cc1ccncc1)Cc1ccncc1 | inactive
Cc1cc(C(C)(C)C)cc(C)c1CC1=NCCN1 | inactive
Cc1cc(C(C)(C)C)c(O)c(C)c1CC1=NCCN1 | inactive
CCC1(c2ccccc2)C(=O)NCNC1=O | inactive
Cc1cn([C@H]2C=C[C@@H](CO)O2)c(=O)[nH]c1=O | inactive
CCOC(=O)c1ncn2c1CN(C)C(=O)c1cc(F)ccc1-2 | inactive
Nc1c2c(nc3ccccc13)CCCC2 | inactive

Compound | Potency
COC(=O)Nc1nc2ccc(C(=O)c3cccs3)cc2[nH]1 | inactive
O=c1c(-c2ccc(O)cc2)coc2cc(O)cc(O)c12 | inactive
CC(=O)OCC(CCn1cnc2cnc(N)nc21)COC(C)=O | inactive
Nc1nnc(-c2cccc(Cl)c2Cl)c(N)n1 | inactive
COc1ccc2[nH]cc(CCNC(C)=O)c2c1 | inactive
COc1cc2c(c(OC)c1OC)-c1ccc(OC)c(=O)cc1[C@@H](NC(C)=O)CC2 | inactive
N[C@@H](Cc1c[nH]c2ccc(O)cc12)C(=O)O | inactive
CCN1CCCC1CNC(=O)c1cc(S(=O)(=O)CC)c(N)cc1OC (stereo not drawn) | inactive
Clc1ccc(C(c2ccccc2Cl)C(Cl)Cl)cc1 (stereo not drawn) | inactive
COc1ccc(C2CNC(=O)C2)cc1OC1CCCC1 (stereo not drawn) | inactive
CN1C(C(=O)Nc2ccccn2)=C(O)c2ccccc2S1(=O)=O | inactive
CCC1(C)CC(=O)NC1=O (stereo not drawn) | inactive
O=C(C1CCCCC1)N1CC(=O)N2CCc3ccccc3C2C1 (stereo not drawn) | inactive
C[C@H]1c2cccc(O)c2C(O)=C2C(=O)[C@]3(O)C(O)=C(C(N)=O)C(=O)[C@@H](N(C)C)[C@@H]3[C@@H](O)[C@@H]21 | inactive
NS(=O)(=O)c1cc2c(cc1Cl)NCNS2(=O)=O | inactive

molecular target: Cytochrome P450 2D6 (Homo sapiens) (UniProt P10635); assay: Cytochrome P450 family 2 subfamily D member 6 (CYP2D6) small molecule antagonists: luciferase biochemical (cell-free) qHTS assay (AID 1645840); settings: P450-Glo CYP2D6 enzyme, luciferin luminescence, 1 h; series mostly up to 57.4 µM; also: nearly all actives have a fitted effect of over 55% in size; also: potency is read from the fitted curve at half-maximal effect
Sequence (P10635 whole entry, looked up): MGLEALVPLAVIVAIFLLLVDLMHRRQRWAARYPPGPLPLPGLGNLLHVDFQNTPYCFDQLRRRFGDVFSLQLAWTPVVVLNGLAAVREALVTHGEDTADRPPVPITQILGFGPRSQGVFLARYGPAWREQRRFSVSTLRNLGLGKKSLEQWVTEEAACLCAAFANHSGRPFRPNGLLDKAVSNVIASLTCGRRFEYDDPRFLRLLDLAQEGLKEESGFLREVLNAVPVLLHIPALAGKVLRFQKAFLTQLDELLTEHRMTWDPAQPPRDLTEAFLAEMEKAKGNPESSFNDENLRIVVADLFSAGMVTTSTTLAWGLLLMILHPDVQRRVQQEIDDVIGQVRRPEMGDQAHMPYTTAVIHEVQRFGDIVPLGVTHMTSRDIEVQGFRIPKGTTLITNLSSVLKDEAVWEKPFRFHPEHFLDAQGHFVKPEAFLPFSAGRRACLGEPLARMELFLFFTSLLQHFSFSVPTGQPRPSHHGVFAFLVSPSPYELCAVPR
Method in brief: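 P450-Glo CYP2D6 system: proluciferin substrate converted by enzyme to luciferin, read by luminescence proportional to activity. Enzyme-substrate mix with compound 10 min at room temperature, then NADPH regeneration 1 h before detection reagent.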

Compound | Potency
O=c1[nH]cc(F)c(=O)[nH]1 | inactive
COc1cc2nc(N3CCN(C(=O)C4COc5ccccc5O4)CC3)nc(N)c2cc1OC (stereo not drawn) | inactive
COc1cc2nc(N3CCN(C(=O)c4ccco4)CC3)nc(N)c2cc1OC | inactive
CCOC(=O)c1ncn2c1CN(C)C(=O)c1cc(F)ccc1-2 | inactive
COc1cc2c(c(OC)c1OC)-c1ccc(OC)c(=O)cc1[C@@H](NC(C)=O)CC2 | inactive
N[C@@H](Cc1c[nH]c2ccc(O)cc12)C(=O)O | 19.5 µM (active)
COc1ccccc1N1CCN(CC(O)COc2cccc3ccccc23)CC1 (stereo not drawn) | 0.436 µM (active)
COc1ccc(C2CNC(=O)C2)cc1OC1CCCC1 (stereo not drawn) | inactive
CN1C(C(=O)Nc2ccccn2)=C(O)c2ccccc2S1(=O)=O | inactive
C[C@H]1c2cccc(O)c2C(O)=C2C(=O)[C@]3(O)C(O)=C(C(N)=O)C(=O)[C@@H](N(C)C)[C@@H]3[C@@H](O)[C@@H]21 | inactive

molecular target: Cytochrome P450 2C9 (Homo sapiens) (UniProt P11712); assay: Cytochrome P450 family 2 subfamily C member 9 (CYP2C9) small molecule antagonists: luciferase biochemical (cell-free) qHTS assay (AID 1645842); settings: P450-Glo CYP2C9 enzyme assay, luciferin luminescence; series mostly up to 57.4 µM; also: nearly all actives have a fitted effect of over 55% in size; also: potency is read from the fitted curve at half-maximal effect
Sequence (P11712 whole entry, looked up): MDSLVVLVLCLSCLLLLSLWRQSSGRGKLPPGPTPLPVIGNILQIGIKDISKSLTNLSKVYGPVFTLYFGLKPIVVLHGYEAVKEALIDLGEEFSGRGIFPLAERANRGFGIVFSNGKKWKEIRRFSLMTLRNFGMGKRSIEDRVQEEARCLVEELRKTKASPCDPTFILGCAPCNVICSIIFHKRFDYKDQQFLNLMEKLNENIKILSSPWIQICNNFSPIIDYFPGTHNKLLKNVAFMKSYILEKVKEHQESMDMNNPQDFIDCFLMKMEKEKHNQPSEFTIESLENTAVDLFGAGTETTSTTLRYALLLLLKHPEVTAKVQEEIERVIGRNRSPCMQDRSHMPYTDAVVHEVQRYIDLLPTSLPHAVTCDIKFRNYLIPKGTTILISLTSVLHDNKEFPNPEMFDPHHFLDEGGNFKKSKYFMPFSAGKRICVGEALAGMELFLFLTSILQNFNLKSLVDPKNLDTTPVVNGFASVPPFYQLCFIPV
Method in brief: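 P450-Glo CYP2C9 system: proluciferin substrate with enzyme in mix containing 0.4% BSA, 10 min at room temperature, then NADPH regeneration solution added and incubated 1 h at 37C. Detection reagent stopped reaction; luminescence read after 20 min as RLU.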

Compound | Potency
O=c1[nH]cc(F)c(=O)[nH]1 | inactive
CC[C@@]1(O)C(=O)OCc2c1cc1n(c2=O)Cc2cc3c(CN(C)C)c(O)ccc3nc2-1 | inactive
COc1cc2nc(N3CCN(C(=O)C4COc5ccccc5O4)CC3)nc(N)c2cc1OC (stereo not drawn) | inactive
C[C@](N)(Cc1ccc(O)c(O)c1)C(=O)O | inactive
CN1CCN2c3ccccc3Cc3ccccc3C2C1 (stereo not drawn) | inactive
CN(CCOc1ccc(NS(C)(=O)=O)cc1)CCc1ccc(NS(C)(=O)=O)cc1 | inactive
NCCCCCC(=O)O | inactive
CCc1cccc2c3c([nH]c12)C(CC)(CC(=O)O)OCC3 (stereo not drawn) | 18.2 µM (active)
CC(C)NCC(O)COc1ccc(CCOCC2CC2)cc1 (stereo not drawn) | inactive
Nc1ccn([C@H]2CC[C@@H](CO)O2)c(=O)n1 | inactive
O=C1N(c2ccccc2)c2ccccc2C1(Cc1ccncc1)Cc1ccncc1 | 2.19 µM (active)
Cc1cc(C(C)(C)C)cc(C)c1CC1=NCCN1 | inactive
Cc1cc(C(C)(C)C)c(O)c(C)c1CC1=NCCN1 | inactive
COc1cc2nc(N3CCN(C(=O)c4ccco4)CC3)nc(N)c2cc1OC | inactive
CCC1(c2ccccc2)C(=O)NCNC1=O | inactive
Cc1cn([C@H]2C=C[C@@H](CO)O2)c(=O)[nH]c1=O | inactive
CCOC(=O)c1ncn2c1CN(C)C(=O)c1cc(F)ccc1-2 | inactive and 13.5 µM (active)

Compound | Potency
Nc1c2c(nc3ccccc13)CCCC2 | inactive
COC(=O)Nc1nc2ccc(C(=O)c3cccs3)cc2[nH]1 | inactive
O=c1c(-c2ccc(O)cc2)coc2cc(O)cc(O)c12 | inactive
CC(=O)OCC(CCn1cnc2cnc(N)nc21)COC(C)=O | inactive
Nc1nnc(-c2cccc(Cl)c2Cl)c(N)n1 | inactive
COc1ccc2[nH]cc(CCNC(C)=O)c2c1 | inactive
COc1cc2c(c(OC)c1OC)-c1ccc(OC)c(=O)cc1[C@@H](NC(C)=O)CC2 | inactive
N[C@@H](Cc1c[nH]c2ccc(O)cc12)C(=O)O | 15.5 µM (active)
CCN1CCCC1CNC(=O)c1cc(S(=O)(=O)CC)c(N)cc1OC (stereo not drawn) | inactive
Clc1ccc(C(c2ccccc2Cl)C(Cl)Cl)cc1 (stereo not drawn) | 12.3 µM (active)
COc1ccc(C2CNC(=O)C2)cc1OC1CCCC1 (stereo not drawn) | inactive
CN1C(C(=O)Nc2ccccn2)=C(O)c2ccccc2S1(=O)=O | 15.5 µM (active) and 10.7 µM (active)
CCC1(C)CC(=O)NC1=O (stereo not drawn) | inactive
O=C(C1CCCCC1)N1CC(=O)N2CCc3ccccc3C2C1 (stereo not drawn) | inactive
C[C@H]1c2cccc(O)c2C(O)=C2C(=O)[C@]3(O)C(O)=C(C(N)=O)C(=O)[C@@H](N(C)C)[C@@H]3[C@@H](O)[C@@H]21 | inactive
NS(=O)(=O)c1cc2c(cc1Cl)NCNS2(=O)=O | inactive
